# ROS inducer: raises reactive oxygen species in U2OS cancer cells. U2OS ROS induction, H2DCF-DA fluorescence. ROS induction (% of piperlongumine), % at 10 µM. 46,000 tested, 2% active. AID 624156; in the data active = ROS induction above about 79%, passing the limit was not always enough
# Hits are given with their value; . = inactive. Many of the other results were omitted from the sample, so hits are more common in it than they were.
SMILES,ROS inducer
C[C@@H]1CCCCO[C@@H](CN(C)C(=O)c2ccccc2)[C@@H](C)CN([C@H](C)CO)C(=O)c2cc(NC(=O)Nc3cccc4ccccc34)ccc2O1,.
C[C@@H]1CCOC(=O)C=CC=CC(=O)O[C@@H]2C[C@H]3O[C@@H]4C=C(C(=O)O)CC[C@]4(COC(=O)[C@H]1O)[C@]2(C)[C@]31CO1,.
C[C@H](CO)N1C[C@H](C)[C@H](CN(C)Cc2ccccc2)Oc2ccc(NS(=O)(=O)c3ccc(Cl)cc3)cc2CC1=O,.
COc1ccc(C#Cc2ccc3c(c2)[C@]2(C(=O)N3)[C@H](C(=O)N3CCc4cc(OC)c(OC)cc4C3)[C@H]3C(=O)O[C@H](c4ccccc4)[C@H](c4ccccc4)N3[C@@H]2c2ccccc2OCCO)cc1,.
Cc1ccc(CC(CC(=O)O)C(=O)Nc2cc(C)ccc2C)cc1 (stereo unspecified),.
O=C(Cn1c2ccccc2c2cn[nH]c(=O)c21)NCCc1ccc(Cl)cc1,.
Cc1cccc(N(CC(=O)Nc2ccc(I)cc2C)S(C)(=O)=O)c1,129
C[C@@H]1CN([C@@H](C)CO)C(=O)Cc2cc(NS(=O)(=O)c3ccc(Cl)cc3)ccc2O[C@@H]1CN(C)Cc1ccc(C(F)(F)F)cc1,.
COc1ccc([Si](C)(C)[C@@H]2[C@@H](CCO)O[C@]3(C(=O)N(Cc4ccc(NC(C)=O)cc4)c4ccccc43)[C@H]2C)cc1,93
C[C@H]1CN([C@@H](C)CO)C(=O)c2cc(NC(=O)Cc3ccccc3)ccc2O[C@H]1CN(C)CC1CC1,.
CC(C)NC(=O)N(C)C[C@H]1Oc2ccc(NC(=O)C3CC3)cc2CC(=O)N([C@H](C)CO)C[C@H]1C,.
C[C@H](CO)N1C[C@H](C)[C@H](CN(C)C(=O)Nc2ccc(F)cc2)Oc2ccc(NC(=O)c3ccncc3)cc2CC1=O,.
COC(=O)CCCCCCC(=O)NN=C1CCCCCCC1,.
Cc1noc(C)c1S(=O)(=O)Nc1ccc2c(c1)C(=O)N([C@@H](C)CO)C[C@@H](C)[C@H](CN(C)S(=O)(=O)c1cccs1)O2,.
O=C1Nc2ccc(Br)cc2/C1=C/c1cc2c([nH]1)CCCC2,.
COc1ccc([Si](C)(C)[C@@H]2[C@@H](CCn3cc(CCO)nn3)O[C@]3(C(=O)N(Cc4ccc(N5CCC5=O)cc4)c4ccccc43)[C@H]2C)cc1,.
C[C@H]1CN([C@@H](C)CO)C(=O)c2cc(NC(=O)Cc3cn(C)c4ccccc34)ccc2O[C@@H]1CN(C)Cc1ccc(C(F)(F)F)cc1,122
COc1cc2c(cc1OC)CN(C(=O)[C@@H]1[C@H]3C(=O)O[C@H](c4ccccc4)[C@H](c4ccccc4)N3[C@H](c3ccc(OCCO)cc3)[C@@]13C(=O)Nc1ccc(C#CC4=CCCCC4)cc13)CC2,.
NS(=O)(=O)c1ccc(NC(=O)C2CC2)cc1,.
O=C1c2ccccc2-c2c(NCCc3ccccc3)c(=O)[nH]c3cccc1c23,813
COC(=O)CCCCCCC(=O)N/N=C/c1ccccc1Br,.
O=C(c1ccc(Cl)cc1)c1oc2ccccc2c1-c1cnn(-c2ccccc2)c1,.
Cc1cc(C(=O)Nc2cccc3c2O[C@@H](CN(C)Cc2ccc(Oc4ccccc4)cc2)[C@@H](C)CN([C@@H](C)CO)C3=O)n(C)n1,.
COc1ccc([Si](C)(C)[C@@H]2[C@@H](CCO)O[C@]3(C(=O)N(Cc4cccc(N5CCOC5=O)c4)c4ccccc43)[C@H]2C)cc1,101
C[C@H](CO)N1C[C@H](C)[C@H](CN(C)Cc2ccc(-c3ccccc3)cc2)Oc2ccc(NS(=O)(=O)c3cccs3)cc2CC1=O,78.4
SMILES,ROS inducer
COc1ccc([Si](C)(C)[C@H]2[C@H](CCO)O[C@@]3(C(=O)N(Cc4ccccc4)c4ccc(N5CCOC5=O)cc43)[C@@H]2C)cc1,.
Cc1noc(C)c1S(=O)(=O)Nc1ccc2c(c1)C(=O)N([C@@H](C)CO)C[C@@H](C)[C@H](CN(C)S(C)(=O)=O)O2,.
COc1ccc(S(=O)(=O)Nc2cccc3c2O[C@H](CN(C)CC2CC2)[C@H](C)CN([C@H](C)CO)C3=O)cc1,.
C[C@H](CO)N1C[C@H](C)[C@H](CN(C)CC2CCCCC2)Oc2c(NC(=O)C3CC3)cccc2C1=O,.
C[C@H]1CN([C@@H](C)CO)C(=O)Cc2cc(NC(=O)CCN3CCOCC3)ccc2O[C@H]1CN(C)Cc1ccc2c(c1)OCO2,.
C=CCN1C(=O)/C(=C/c2cn(C(C)CC)c3ccccc23)C(=O)NC1=S (stereo unspecified),.
C[C@@H]1CN([C@@H](C)CO)C(=O)c2cccc(NC(=O)Nc3ccc(C(F)(F)F)cc3)c2O[C@H]1CN(C)Cc1ccc(C(=O)Nc2ccccc2N)cc1,91.0
COc1ccc(-n2c(SCC(=O)c3ccccc3)nnc2-c2ccncc2)cc1,.
COc1ccc(CN(C)C[C@@H]2OCCCC[C@@H](C)Oc3ccc(NC(=O)Nc4ccc(C(F)(F)F)cc4)cc3C(=O)N([C@H](C)CO)C[C@@H]2C)cc1,.
CCOC(=O)c1c(O)c(O)c(C(=O)OCC)n1-c1ccc(OC)cc1,.
C[C@@H]1CN([C@@H](C)CO)C(=O)c2cc(NC(=O)c3ccncc3)ccc2O[C@H]1CN(C)CC1CCCCC1,.
CCOc1ccc(NC(=O)C2CCN(C(=O)c3ccccc3)CC2)cc1,.
C[C@@H]1CCCCO[C@@H](CN(C)C(=O)Nc2cccc3ccccc23)[C@@H](C)CN([C@H](C)CO)C(=O)c2cc(NC(=O)Nc3cccc4ccccc34)ccc2O1,.
COc1ccc(C#Cc2cnc3c(c2)C(=O)N([C@H](C)CO)C[C@H](C)[C@H](CN(C)Cc2cccc(C(F)(F)F)c2)O3)cc1OC,.
C[C@H](CO)N1C[C@H](C)[C@H](CN(C)C(=O)NC2CCCCC2)Oc2ncc(/C=C/c3ccccc3)cc2C1=O,109
CC(C)(C)Nc1nc(Cl)nc(N(C#N)CN2C(=O)c3ccccc3S2(=O)=O)n1,94
C[C@@H]1CN([C@H](C)CO)C(=O)Cc2cc(NS(=O)(=O)c3cccs3)ccc2O[C@@H]1CN(C)S(=O)(=O)c1ccccc1,.
C[C@@H]1CN([C@H](C)CO)C(=O)c2cccc(NS(=O)(=O)c3ccc(F)cc3)c2O[C@@H]1CN(C)S(C)(=O)=O,.
Cc1c(Cl)cccc1NC(=O)CN(c1ccc(F)c(Cl)c1)S(C)(=O)=O,.
COCCOC(=O)N1C(=O)[C@@]2(c3cc(C#CCC(C(=O)OC)C(=O)OC)ccc31)[C@H](c1ccc(O)cc1)N1[C@H](c3ccccc3)[C@H](c3ccccc3)OC(=O)[C@H]1[C@@H]2C(=O)N1CCc2cc(OC)c(OC)cc2C1,.
Cc1ccc2oc(-c3cccc(NC(=O)CC(C)C)c3)nc2c1,.
O=C(Nc1cnn(Cc2ccc(Cl)cc2Cl)c1)C1CC(c2cccc(Br)c2)=NO1 (stereo unspecified),.
C[C@H](CO)N1C[C@H](C)[C@H](CN(C)C(=O)Nc2cccc3ccccc23)Oc2c(NC(=O)C3CCOCC3)cccc2C1=O,.
C[C@H]1CN([C@@H](C)CO)C(=O)Cc2cc(NC(=O)Cn3cnnn3)ccc2O[C@H]1CN(C)C(=O)Nc1ccccc1,.
COc1ccc(NC(=O)N(C)C[C@@H]2Oc3ccc(NC(=O)NC(C)C)cc3CC(=O)N([C@H](C)CO)C[C@H]2C)cc1,110
SMILES,ROS inducer
Cc1ccc(-c2cn3c4ccccc4nc3n2CCN2CCOCC2)cc1,.
C=CCN1C(=O)/C(=C/c2cc(C)n(CCOC)c2C)C(=O)NC1=S,102
C[C@@H]1CN([C@H](C)CO)C(=O)c2cccc(NC(=O)c3ccc(-c4nccs4)cc3)c2O[C@@H]1CN(C)Cc1ccc(C(=O)Nc2ccccc2N)cc1,213.8
CCOC(=O)CSc1nnc(-c2ccc(OC)cc2)n1-c1ccccc1C,.
C=C1C(=O)O[C@@H]2[C@H]3C(=C)[C@@H](O[C@@H]4O[C@H](CO)[C@@H](OC(=O)/C=C/c5ccc(O)c(O)c5)[C@H](O)[C@H]4O)C[C@H]3C(=C)C[C@@H](O)[C@@H]12,.
C=C1C(=O)O[C@H]2C1CCC(=C)[C@@H]1C[C@H](OC(=O)C=C(C)C)C(=C)[C@@H]12 (stereo partly specified),.
COc1ccc(C2Oc3cc(OC)ccc3CC2O)cc1 (stereo unspecified),.
CNC[C@H]1Oc2c(NS(=O)(=O)c3ccc(F)cc3)cccc2C(=O)N([C@H](C)CO)C[C@H]1C,.
CSc1c(C#N)c(-c2cc(C(C)(C)C)oc2C)nn1-c1ccccc1,.
C[C@H]1CN([C@@H](C)CO)C(=O)c2cc(NC(=O)Nc3ccc4c(c3)OCO4)ccc2O[C@@H]1CN(C)C(=O)Nc1ccc(C(F)(F)F)cc1,.
C[C@@H]1CN([C@H](C)CO)C(=O)Cc2cc(NS(=O)(=O)c3ccccc3)ccc2O[C@@H]1CN(C)Cc1ccc(C(F)(F)F)cc1,.

# Screening data from PubChem.
